# PINK1 expr mod – A Quantitative High throughput Screen to Identify Chemical Modulators of PINK1 Expression | PINK1 immunofluorescence, high-content cytometry, 24 h | actives 0.2% (n = 410,000) | Potency, µM (doses to about 76.6 µM), for the others: at the top dose activation (PINK1 increase), usual class: activators | AID 624263, 2012; active means well fitted activation curve with a large enough effect; inconclusive means small, poorly fitted or top-dose-only effect; cell line not stated here; further: % of control where 0% means no effect; nearly all actives have a fitted effect of over 65% in size
#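 Measures PINK1 amount and localization on or inside mitochondria by immunofluorescence. Stable cells get compounds at 5 concentrations for 24 hours before fixation and staining; CCCP controls included.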
# Gal4-VP16 FLuc – VP16 counterscreen qHTS for inhibitors of ROR gamma transcriptional activity. Potency, µM (series often up to 53.6 µM), for inactives: top-dose activity, negative = inhibition, usual class: inhibitors. Drosophila S2 Gal4-VP16 UAS-luciferase, luminescence, 20 h. actives 3.5% (n = 310,000);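 further: Gal4-VP16 expression switched on by copper sulfate through the metallothionein promoter; on the % scale 0 is the no-effect control and ±100 the full control effect; nearly all actives have a fitted effect of over 50% in size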
# Sfp inh – qHTS Assay for Inhibitors of Bacillus subtilis Sfp phosphopantetheinyl transferase (PPTase); 4'-phosphopantetheinyl transferase ffp (Bacillus subtilis), Q9F4F7; AID 1490, 2009; Biochemical Sfp PPTase activity, qHTS; Potency, µM, for inactives: largest response in the series, negative = inhibition, hits mostly inhibitors; actives 3.5% (n = 310,000);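 further: the enzyme is Sfp with the accession as filed and its product quenches rhodamine fluorescence; 0% = enzyme reaction without inhibitor and -100% = no enzyme wells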
#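 Buffer: 50 mM Hepes-Na pH 7.6, 10 mM MgCl2, 0.01% Nonidet P-40, 0.01% BSA. Enzyme 15 nM, pre-exposed to compound 15 min; substrates then added and fluorescence change tracked over 30 min.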
# RORg inh – qHTS for inhibitors of ROR gamma transcriptional activity. Potency, µM (titrated, usually from 53.6 µM), for the others: at the top dose activity change, negative = inhibition, most hits filed as inhibitors. Drosophila S2 Gal4-RORgamma UAS-luciferase reporter, 20 h. Nuclear receptor ROR-gamma (Mus musculus), P51450. actives 5.4% (n = 310,000); further: on the % scale 0 is the no-effect control and ±100 the full control effect; nearly all actives have a fitted effect of over 60% in size
# Target sequence (P51450 whole entry, looked up, the tested form may be a part): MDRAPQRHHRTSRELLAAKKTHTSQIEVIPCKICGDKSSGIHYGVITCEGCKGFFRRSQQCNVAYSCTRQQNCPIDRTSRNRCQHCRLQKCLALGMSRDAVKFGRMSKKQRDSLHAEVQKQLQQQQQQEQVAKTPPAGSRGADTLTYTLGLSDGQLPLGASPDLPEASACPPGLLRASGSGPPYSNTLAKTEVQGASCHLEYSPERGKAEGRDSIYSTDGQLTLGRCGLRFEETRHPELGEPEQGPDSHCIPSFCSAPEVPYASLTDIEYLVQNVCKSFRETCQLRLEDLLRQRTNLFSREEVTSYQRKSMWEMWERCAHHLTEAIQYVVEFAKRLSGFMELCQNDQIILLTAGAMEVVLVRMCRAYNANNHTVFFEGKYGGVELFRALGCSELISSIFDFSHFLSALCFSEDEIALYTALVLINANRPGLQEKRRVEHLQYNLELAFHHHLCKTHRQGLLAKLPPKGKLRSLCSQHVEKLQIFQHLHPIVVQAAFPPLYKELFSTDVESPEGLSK
#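 Read-out: Photinus luciferase luminescence; inhibitors lower reporter signal. Insect Schneider cells with Gal4-ROR gamma fusion under metallothionein promoter, UAS reporter; 700 uM final copper sulfate induction, 20 hr, ambient temperature.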
# Epigenetic derep – Quantitative High-Throughput Screen for Regulators of Epigenetic Control; murine LDR cells, GFP reporter derepression, 30 h; Potency, µM (series often up to 53.9 µM), for inactives: at the highest dose GFP activation, actives largely listed as activators; actives 0.2% (n = 280,000); further: % of control where 0% means no effect; nearly all actives have a fitted effect of over 60% in size
#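 Murine LDR cells carrying a silenced, genomically integrated CMV-driven GFP reporter were exposed to compound for 30 hours at 37 C. After PBS washes, GFP-positive cells (20–120 um objects) were counted by laser-scanning microplate cytometry.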
# ClpP mod – qHTS Assay for Activators of ClpP; AID 651965, 2013; actives 1.9% (n = 340,000); ATP-dependent Clp protease proteolytic subunit (Bacillus subtilis (strain 168)), P80244; Potency, µM (series often up to 57.5 µM), without a hit: at the highest dose activity change, negative = active; purified B. subtilis ClpP, FRET peptide cleavage, 20 min; active means well fitted falling curve with a large enough effect; inconclusive means small, poorly fitted or top-dose-only effect; inactive means no such curve, though single readings can be large or run the other way; further: the source files actives as falling curves though it sought activators and does not explain the sign; nearly all actives have a fitted effect of over 65% in size
#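 Purified B. subtilis ClpP, 10 microg/mL final in Tris/HCl pH8 with KCl, BSA, glycerol and Tween-20, cleaved an Abz/nitrotyrosine-quenched decapeptide. Fluorescence (ex 320, em 430) was read at 0 and 20 min at room temperature. Delta was normalized to 5.8 microM ADEP and DMSO/no-enzyme controls.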
# Numbers without * were called inactive; ? = inconclusive; . = not tested or not shown; [ ] = remark or other dose. A selection: hits, their analogues and other compounds. The true share with any hit is near 8.1%. Unless noted, the call rests on the fitted dose curve; in most records, active means well fitted curve in the direction sought with a large enough effect; inconclusive means small, poorly fitted or top-dose-only effect, or another doubt; inactive means no such curve, though single readings can be large; an effect the other way counts as inactive or inconclusive. Potency means the concentration at half of the fitted maximal effect.
SMILES,PINK1 expr mod,Gal4-VP16 FLuc,Sfp inh,RORg inh,Epigenetic derep,ClpP mod
CCOc1ccc(CNC(=S)N/N=C\c2ccc([N+](=O)[O-])cc2)cc1,4%,2.8µM*,56µM*,1.3µM*,0%,-5%
Cc1ccc(C)c(NC(=S)NC(NC(=O)/C=C/c2ccccc2)C(Cl)(Cl)Cl)c1 (stereo not drawn),12%,11µM*,12%,5µM*,-1%,1%
O=C(c1ccc(S(=O)(=O)N2CCC(c3nc4ccccc4[nH]3)CC2)cc1)N1CCOCC1,4%[38.3 µM],0%,50µM*,21%,-2%,-1%
Cc1ccnc(NC(=O)C2CCN(S(=O)(=O)c3ccc(Cl)c(C(F)(F)F)c3)CC2)c1,-1%,.,.,.,.,32µM*
CCOc1ccc(C(=O)c2cn(CC(=O)Nc3cc(OC)cc(OC)c3)c3ccc(F)cc3c2=O)cc1,5%,.,.,.,8%,-6%
Nc1nonc1C(=O)NCCNCc1cc(Br)ccc1OCc1ccc(F)cc1,.,13µM*,?,-37%,0%,6%
CCOC(=O)N/N=C(C)/C=C/c1ccco1,7%,21%,-1%,?,0%,.
O=C(Nc1ccc(Br)cc1F)N1CCC(CN2CCCC2)CC1,1%,.,.,.,-1%,1%
COc1ccc(-n2c(N)c(C(=O)NCc3ccco3)c3nc4ccccc4nc32)c(OC)c1,10%,-7%,?,-32%,0%,11µM*
COc1ccc(C(=O)NC(=S)NNC(=O)Cc2cccs2)cc1,4%,?,12%,6.3µM*,-2%,1%
Cc1ccc(CCNC(=O)CCCn2nc(C)c3c(C)n(-c4ccc(C)cc4)nc3c2=O)cc1,2%,-12%,-5%,4%,3%,-2%
Cn1cc(C(=O)[C@@H]2CCc3[nH]cnc3C2)c2ccccc21,.,-6%,-15%,1%,.,.
CCn1nc(-c2ccccc2)c(-c2ccccc2)c(C(=O)Nc2ccccc2C#N)c1=O,1%,.,.,.,-3%,0%
O=C(NCC1CCC2(CCN(Cc3cccc4ncccc34)CC2)O1)c1ccccc1 (stereo not drawn),0%,.,.,.,.,.
COC(=O)c1ccccc1NC(=O)CSc1nc(C)c(Cl)c(C)c1C#N,2%,.,.,.,1%,?
CCCCNC(=S)N/N=C/c1sccc1C,6%,-30%,8%,1.1µM*,1%,1%
COCCCNC(=O)c1nn(-c2ccc(C)cc2)c(=O)n(C)c1=O,2%,.,.,.,-1%,3%
COc1cc2c(cc1OC)C1O[C@](c3ccsc3)(C2)Oc2cc(-c3ccccc3)oc(=O)c21,.,1%[10 µM],-8%,11%[10 µM],.,.
COc1ccc(CN2CCc3ccccc3C2)cc1Br,14%,7%,79µM*,-5%,.,2%
Cc1ccnc(NC(=S)NC(=O)c2ccco2)c1,1%,?,?,4.5µM*,-1%,-4%
CCOC(=O)c1c(C)n(-c2ccc(F)cc2)c2ccc(O)cc12,7%,-14%,?,-29%,.,-2%
CCC(=O)Nc1nnc(S(=O)(=O)N(C)Cc2ccc(Cl)cc2)s1,0%,.,.,.,1%,0%
CCc1ccc2nc(N(CCCN(C)C)C(=O)c3ccc(C(=O)c4ccccc4)cc3)sc2c1,-2%,?,56µM*,?,.,-1%
COc1cccc(N2CN(CCc3ccccc3)CNC2=S)c1,-1%,?,14%,14µM*,0%,.
CCOC(=O)CN1NC2(CCCCC2)NC1=S,-2%,?,28µM*,16µM*,2%,1%

# Assay outcomes as filed in PubChem BioAssay.
